The values below come from ChEMBL document CHEMBL2218924, “A broad activity screen in support of a chemogenomic map for kinase signalling research and drug discovery” (Biochem J, 2013).

Experiment [1] deals with Tyrosine-protein kinase SYK (Homo sapiens) (UniProt P43405). Particulars: at 10 µM.
Experiment [2] deals with T1, Mitogen-activated protein kinase kinase kinase 7 (Homo sapiens) (UniProt O43318).
T1 sequence (whole entry): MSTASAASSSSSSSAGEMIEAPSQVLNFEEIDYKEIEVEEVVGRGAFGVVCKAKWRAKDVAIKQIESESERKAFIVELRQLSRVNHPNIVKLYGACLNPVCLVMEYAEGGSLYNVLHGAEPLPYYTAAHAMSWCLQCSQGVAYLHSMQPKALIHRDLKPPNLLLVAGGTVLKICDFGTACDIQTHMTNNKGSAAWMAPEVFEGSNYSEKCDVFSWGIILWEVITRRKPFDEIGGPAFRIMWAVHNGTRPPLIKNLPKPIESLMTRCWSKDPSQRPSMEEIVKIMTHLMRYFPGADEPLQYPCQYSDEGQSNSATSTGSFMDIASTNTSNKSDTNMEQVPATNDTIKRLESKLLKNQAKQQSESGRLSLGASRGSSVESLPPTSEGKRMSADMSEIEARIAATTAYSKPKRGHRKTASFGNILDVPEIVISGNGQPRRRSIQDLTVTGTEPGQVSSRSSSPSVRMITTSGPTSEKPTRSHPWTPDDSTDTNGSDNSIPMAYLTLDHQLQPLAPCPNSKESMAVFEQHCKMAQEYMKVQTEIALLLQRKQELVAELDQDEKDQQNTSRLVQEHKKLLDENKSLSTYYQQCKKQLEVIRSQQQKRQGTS
Particulars: at 1 µM.

Experiment [3] has as its target T1, Mitogen-activated protein kinase kinase kinase 7 (Homo sapiens). The following applies: at 10 µM.
In experiment [4] the target is T2, Serine/threonine-protein kinase TAO1 (Homo sapiens) (UniProt Q7L7X3).
T2 sequence (whole entry): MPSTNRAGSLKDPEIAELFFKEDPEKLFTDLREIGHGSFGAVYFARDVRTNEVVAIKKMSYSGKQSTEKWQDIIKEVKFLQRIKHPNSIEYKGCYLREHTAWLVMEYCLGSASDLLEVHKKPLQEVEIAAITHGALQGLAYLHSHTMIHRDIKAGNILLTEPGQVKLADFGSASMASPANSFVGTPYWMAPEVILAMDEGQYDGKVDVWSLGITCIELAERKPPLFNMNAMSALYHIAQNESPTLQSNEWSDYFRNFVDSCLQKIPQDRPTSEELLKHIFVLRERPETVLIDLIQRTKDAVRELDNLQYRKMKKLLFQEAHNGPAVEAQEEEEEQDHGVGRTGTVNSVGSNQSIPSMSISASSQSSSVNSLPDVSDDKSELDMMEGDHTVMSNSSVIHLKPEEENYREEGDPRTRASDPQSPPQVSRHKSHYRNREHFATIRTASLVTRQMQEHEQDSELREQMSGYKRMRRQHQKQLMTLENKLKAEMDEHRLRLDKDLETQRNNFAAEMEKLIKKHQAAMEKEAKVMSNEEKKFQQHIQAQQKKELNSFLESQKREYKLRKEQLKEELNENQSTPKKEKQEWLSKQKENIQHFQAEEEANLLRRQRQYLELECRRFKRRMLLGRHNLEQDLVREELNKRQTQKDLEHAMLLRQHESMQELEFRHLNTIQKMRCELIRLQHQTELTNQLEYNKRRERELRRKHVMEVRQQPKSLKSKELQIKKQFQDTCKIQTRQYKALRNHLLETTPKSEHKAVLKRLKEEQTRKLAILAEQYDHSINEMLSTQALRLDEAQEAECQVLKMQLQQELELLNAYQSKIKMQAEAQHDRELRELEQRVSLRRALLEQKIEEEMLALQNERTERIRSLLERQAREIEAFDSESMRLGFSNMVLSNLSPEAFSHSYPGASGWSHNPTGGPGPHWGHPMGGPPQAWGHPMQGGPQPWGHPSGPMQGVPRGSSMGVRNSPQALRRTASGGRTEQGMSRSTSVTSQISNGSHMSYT
Particulars: at 1 µM.

Experiment [5] addresses T2, Serine/threonine-protein kinase TAO1 (Homo sapiens). Particulars: at 10 µM.
Experiment [6] addresses T3, Serine/threonine-protein kinase TAO2 (Homo sapiens) (UniProt Q9UL54).
T3 sequence (whole entry): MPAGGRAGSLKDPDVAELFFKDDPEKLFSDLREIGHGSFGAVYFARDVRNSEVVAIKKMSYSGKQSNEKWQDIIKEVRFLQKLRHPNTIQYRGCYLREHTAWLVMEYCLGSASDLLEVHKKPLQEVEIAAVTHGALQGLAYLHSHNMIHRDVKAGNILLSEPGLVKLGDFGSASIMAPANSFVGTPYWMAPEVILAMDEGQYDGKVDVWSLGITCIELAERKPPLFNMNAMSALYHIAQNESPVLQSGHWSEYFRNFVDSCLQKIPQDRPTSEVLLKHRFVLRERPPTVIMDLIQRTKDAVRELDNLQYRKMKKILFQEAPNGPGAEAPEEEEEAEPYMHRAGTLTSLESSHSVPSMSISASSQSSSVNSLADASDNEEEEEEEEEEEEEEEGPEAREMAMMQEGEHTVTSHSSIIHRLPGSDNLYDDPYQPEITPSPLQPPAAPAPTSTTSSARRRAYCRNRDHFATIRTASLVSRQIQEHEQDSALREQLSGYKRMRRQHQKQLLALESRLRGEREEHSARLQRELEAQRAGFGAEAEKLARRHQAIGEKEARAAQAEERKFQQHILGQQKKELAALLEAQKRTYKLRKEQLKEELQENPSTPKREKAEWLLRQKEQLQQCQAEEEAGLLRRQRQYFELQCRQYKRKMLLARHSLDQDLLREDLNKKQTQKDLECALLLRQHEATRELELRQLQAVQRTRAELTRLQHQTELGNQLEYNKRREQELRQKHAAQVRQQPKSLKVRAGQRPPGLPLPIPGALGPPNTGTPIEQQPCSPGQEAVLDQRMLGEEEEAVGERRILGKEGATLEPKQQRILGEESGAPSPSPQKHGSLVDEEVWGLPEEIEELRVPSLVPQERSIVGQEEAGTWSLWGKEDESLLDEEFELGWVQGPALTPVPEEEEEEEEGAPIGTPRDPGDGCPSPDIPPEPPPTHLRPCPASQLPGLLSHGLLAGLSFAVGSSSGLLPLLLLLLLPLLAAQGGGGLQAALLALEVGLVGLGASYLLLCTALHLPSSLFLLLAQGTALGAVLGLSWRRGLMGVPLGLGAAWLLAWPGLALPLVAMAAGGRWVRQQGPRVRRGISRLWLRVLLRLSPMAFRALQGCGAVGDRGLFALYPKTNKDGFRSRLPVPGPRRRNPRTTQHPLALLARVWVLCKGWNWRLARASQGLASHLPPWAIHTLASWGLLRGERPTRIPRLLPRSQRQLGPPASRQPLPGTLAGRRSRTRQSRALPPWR
Particulars: at 1 µM.

Experiment [7] addresses T3, Serine/threonine-protein kinase TAO2 (Homo sapiens). The following applies: at 10 µM.
The target in experiment [8] is T4, Serine/threonine-protein kinase TAO3 (Homo sapiens) (UniProt Q9H2K8).
T4 sequence (whole entry): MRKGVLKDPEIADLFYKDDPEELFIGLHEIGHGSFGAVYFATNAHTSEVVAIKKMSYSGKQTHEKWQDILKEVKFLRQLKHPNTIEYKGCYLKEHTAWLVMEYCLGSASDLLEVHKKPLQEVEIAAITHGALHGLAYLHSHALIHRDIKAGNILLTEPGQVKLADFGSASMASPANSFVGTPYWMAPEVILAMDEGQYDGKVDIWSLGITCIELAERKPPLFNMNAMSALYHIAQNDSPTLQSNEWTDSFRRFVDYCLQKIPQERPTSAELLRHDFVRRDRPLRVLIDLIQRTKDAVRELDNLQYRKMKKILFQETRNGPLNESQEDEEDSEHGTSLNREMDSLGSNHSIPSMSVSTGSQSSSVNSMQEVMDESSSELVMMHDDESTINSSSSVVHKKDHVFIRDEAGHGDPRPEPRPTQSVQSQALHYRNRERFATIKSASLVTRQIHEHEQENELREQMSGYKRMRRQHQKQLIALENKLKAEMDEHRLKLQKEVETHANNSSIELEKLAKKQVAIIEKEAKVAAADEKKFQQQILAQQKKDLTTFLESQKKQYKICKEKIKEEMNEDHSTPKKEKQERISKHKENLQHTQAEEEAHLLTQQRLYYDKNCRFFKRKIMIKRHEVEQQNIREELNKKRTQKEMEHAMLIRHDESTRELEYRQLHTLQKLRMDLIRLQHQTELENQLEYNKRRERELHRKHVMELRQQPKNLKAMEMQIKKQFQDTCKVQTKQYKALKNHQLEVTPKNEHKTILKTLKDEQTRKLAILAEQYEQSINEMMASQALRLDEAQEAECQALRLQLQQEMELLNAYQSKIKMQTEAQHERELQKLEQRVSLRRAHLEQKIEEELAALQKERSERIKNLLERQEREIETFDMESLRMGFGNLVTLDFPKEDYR
The following applies: at 1 µM.

For experiment [9], the target named is T4, Serine/threonine-protein kinase TAO3 (Homo sapiens). Particulars: at 10 µM.
Experiment [10] deals with T5, Serine/threonine-protein kinase TBK1 (Homo sapiens) (UniProt Q9UHD2).
T5 sequence (whole entry): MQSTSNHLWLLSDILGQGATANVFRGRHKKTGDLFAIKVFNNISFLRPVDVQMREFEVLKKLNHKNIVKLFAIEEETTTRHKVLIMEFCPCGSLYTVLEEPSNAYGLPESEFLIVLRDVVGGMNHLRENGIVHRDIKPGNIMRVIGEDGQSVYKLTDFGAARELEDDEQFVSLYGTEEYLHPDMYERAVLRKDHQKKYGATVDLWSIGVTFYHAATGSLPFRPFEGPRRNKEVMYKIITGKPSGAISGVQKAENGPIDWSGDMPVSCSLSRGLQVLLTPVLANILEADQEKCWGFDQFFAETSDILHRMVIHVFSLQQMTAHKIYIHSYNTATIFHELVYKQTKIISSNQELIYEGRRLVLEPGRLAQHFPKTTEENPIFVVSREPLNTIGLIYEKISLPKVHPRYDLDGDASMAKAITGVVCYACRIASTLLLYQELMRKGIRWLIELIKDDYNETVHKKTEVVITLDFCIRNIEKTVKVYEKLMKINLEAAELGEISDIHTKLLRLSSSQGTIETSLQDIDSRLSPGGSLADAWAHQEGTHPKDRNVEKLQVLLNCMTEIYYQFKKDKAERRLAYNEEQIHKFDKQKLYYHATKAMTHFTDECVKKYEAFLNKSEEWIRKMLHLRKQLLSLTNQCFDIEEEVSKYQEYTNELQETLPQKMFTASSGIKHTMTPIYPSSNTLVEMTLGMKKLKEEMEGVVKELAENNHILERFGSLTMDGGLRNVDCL
The following applies: at 1 µM.

The structures appear in SMILES notation.

As to `O=Nc1c(-c2c(O)[nH]c3ccccc23)[nH]c2ccccc12`, the residual activity is 60% in experiment [1]; 64% in experiment [2]; 71% in experiment [3]; 83% in experiment [4]; 39% in [5]; 75% in experiment [6]. For the same molecule, the residual activity was found to be 26% in experiment [7], 85% in experiment [8], 28% in [9] and 9% in experiment [10].
